From PubChem BioAssay
HCV inhibitor: qHTS Assay for Inhibitors of Hepatitis C Virus (HCV) | 340,000 tested, 3.4% active | Potency, µM (titrated, usually from 41.8 µM), inactives show at the top dose activity change, negative = inhibition, hits mostly inhibitors | AID 651820, 2012 | Huh7.5.1 HCVcc-Cre infection, luciferase reporter, 44 h; active = well fitted inhibition curve with a large enough effect; inconclusive = small, poorly fitted or top-dose-only effect, or another doubt; inactive = no such curve, though single readings can be large or run the other way; also: potency is read from the fitted curve at half-maximal effect
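HCVcc-Cre virus at an moi near 0.5 was added right after compound to cells cultured 4 h from seeding (1,000 cells/well). Luciferase activity was determined 44 h later, 15 min after substrate addition at RT.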
LASV entry inh: qHTS for Inhibitors of binding or entry into cells for Lassa Virus | Lassa virus pseudotype entry inhibition, cell reporter | 300,000 tested, 1.2% active | AID 540256, 2011 | Potency, µM (top dose mostly 37.9 µM), for the others: at the highest dose activity change, negative = inhibition, hits mostly inhibitors; calls by dose curve; tested in HEK293 cells; also: potency is read from the fitted curve at half-maximal effect; nearly all actives have a fitted effect of over 50% in size
MARV entry inh: qHTS for inhibitors of binding or entry into cells for Marburg Virus | Marburg virus pseudotyped entry inhibition, cell reporter | 300,000 tested, 1.8% active | Potency, µM (titrated, usually from 37.8 µM), inactives show at the top dose activity change, negative = inhibition, hits mostly inhibitors; calls by dose curve; tested in HEK293 cells; also: potency is read from the fitted curve at half-maximal effect
HCMV inh: qHTS Assay for inhibitors of the human cytomegalovirus (HCMV). HFF cells, HCMV-luciferase reporter, 72 h; hits give low values. activity change, negative = inhibition, % at 57.5 µM. 410,000 tested, 4.5% active. AID 1259415, 2018; in the data active = activity change below about -60%; inconclusive = no clear call, values can overlap the other calls; inactive = above about -39%
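Two compound doses tested in HFFs infected with HCMV-luciferase, MOI 1 PFU/cell, 72 h at 37C. Lysate luminescence read with OneGlo; data normalized against buffer-only and 10uM Salinomycin inhibitor controls.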
FMDV antiviral: High Throughput Screening for Foot and Mouth Disease Virus Antivirals; FMDV antiviral cell-based qHTS; Potency, µM (highest dose often 57.9 µM), for inactives: top-dose activity change, negative = inhibition, hits mostly inhibitors; 410,000 tested, 1.2% active; calls by dose curve; tested in HEK293T cells; also: read-out not given here; potency is read from the fitted curve at half-maximal effect; nearly all actives have a fitted effect of over 45% in size
Numbers without * were called inactive; ? = inconclusive; / = no result given; ! = not confirmed by another sample; [ ] = dose if it differs, or a comment. Compounds with a hit are over-represented: about 7.9% of the library has one in this group of screens. % is scaled to controls: 0 for no effect and ±100 for the full control effect.

SMILES	HCV inhibitor	LASV entry inh	MARV entry inh	HCMV inh	FMDV antiviral
O=c1c2sc3ccccc3c2n(Cc2ccc(F)cc2Cl)c(=O)n1Cc1ccccc1	/	2%[46.1 µM]	?	19	-8%
Cc1cc(C(=O)Nc2cccc(-c3nc(CNC(=O)c4ccccc4C(F)(F)F)c(C)o3)c2)c(C)o1	/	/	/	/	28%
c1ccc(COc2ccc(Oc3nc(N4CCCCC4)nc(N4CCOCC4)n3)nn2)cc1	4%	5.8µM*	?	19	-20%
Cc1ccc(NC(=O)c2c(C)nc3sc(C(=O)Nc4ccc(F)cc4)c(N)c3c2-c2ccc(C)o2)c(C)c1	/	3%[46.1 µM]	?	12	-9%
CC1=C(C(=O)OCc2ccccc2)C(/C=C/c2ccccc2)NC(=S)N1 (stereo not drawn)	8.9µM*	13µM*	?	-33	?
Cc1ccc(-c2nc3nc(C)cc(N4CCN(c5cc(Cl)ccc5C)CC4)n3n2)cc1	/	12%[46.1 µM]	9%[46.1 µM]	18	-8%
Cc1cccc(N2CCN(C(=O)c3ccc(CS(=O)(=O)c4ccccc4C)o3)CC2C)c1 (stereo not drawn)	6%	4%	-23%	-67*	5%
COc1ccc2[nH]c3c(c2c1)CCN1C(=O)N([C@@H](C)C(=O)NCc2ccccc2OC)C(=O)[C@]31C	13µM*	/	/	17	-27%
O=C(CN(c1ccc(Br)cc1)S(=O)(=O)c1ccc(Cl)c([N+](=O)[O-])c1)NCCc1ccccc1	?	24%	?	-21	-24%
COc1ccc(OC)c(Nc2ncnc3c2nc2n3CCCC2)c1	/	?	/	?	5%
Cc1ccc(S(=O)(=O)NN2C(=O)c3ccccc3NC2c2ccccn2)cc1 (stereo not drawn)	?	?	7.9µM*	-19	-16%
O=C(NC1=NCCS1)c1ccccc1OCc1ccccc1Cl	13µM*	/	/	-12	-8%
CN1OC(C)(CC(=O)NCc2nccs2)N=C1c1cccc(Br)c1 (stereo not drawn)	/	/	/	-11	/
Nc1ccn(CC(=O)NCCCc2ccccc2)c(=O)n1	-9%	/	/	-81*	-2%
CCN(CC)S(=O)(=O)c1ccc2c(c1)N(CC(=O)N1CCN(c3cccc(C)c3C)CC1)C(=O)CO2	/	-7%[46.1 µM]	/	-2	-15%
Cc1ccc(NC(=O)c2cn(CCC#N)nc2-c2ccc3c(c2)OCCO3)c([N+](=O)[O-])c1	0%	-24%	-1%	?	-22%
Cc1cccc(-n2cc(-c3ccccc3)c3c(N4CCOCC4)ncnc32)c1	3.2µM*	?	?	-18	?
O=C(c1ccc(F)cc1)N1CC(=O)N2[C@H](CO)[C@H](c3ccc(Br)cc3)[C@@H]2C1	/	/	/	-18	/
CN1CC=C(c2c[nH]c3ccccc23)CC1	6.3µM*	/	/	9	2%
COc1ccc(SCC2CN(C)CCC2c2ccc(F)cc2)cc1 (stereo not drawn)	11µM*	/	/	-10	14%
CCOc1ccc(NS(=O)(=O)c2c(C)nc3sccn3c2=O)cc1	0%	/	/	-100*	-13%
Cc1cc(C)nc(N/N=C/c2c[nH]c3ccccc23)n1	4%	1%[46.1 µM]	-18%[46.1 µM]	24	8%
C[C@]12C=CC(=O)C=C1CCC1C2=CC[C@]2(C)[C@@H](C(=O)CN3CCN(c4cc(N5CCCC5)nc(N5CCCC5)n4)CC3)CC[C@@H]12 (stereo partly drawn)	/	/	5.6µM*	/	/
CCn1c2ccccc2c2cc(/C=N/n3cn[nH]c3=S)ccc21	11µM*	5%	10µM*	-31	-3%
CN(C)S(=O)(=O)N(CC(=O)Nc1ccc(Br)cc1F)c1ccccc1	/	-23%[46.1 µM]	?	-5	-13%
SMILES	HCV inhibitor	LASV entry inh	MARV entry inh	HCMV inh	FMDV antiviral
O=C(C1CCCCC1)N1CCN(c2ccnc3cc(Cl)ccc23)CC1	?	7.9µM*	?	-83*	28µM*
COc1ccc(NC(=O)c2nn(C34CC5CC(CC(C5)C3)C4)cc2[N+](=O)[O-])cc1	11%	?	?	15	-15%
CS(=O)(=O)N(CC(=O)NCC1CCCO1)c1ccc(F)c(Cl)c1 (stereo not drawn)	3%	-11%	0%	-60*	-14%
CCc1cccc2c(C(=O)C(NC(C)CC)c3ccccc3)c[nH]c12 (stereo not drawn)	11µM*	16µM*	12µM*	-22	-16%
COc1ccccc1NC(=O)N1CC=C(c2c[nH]c3ccccc23)CC1	/	/	21%[46.1 µM]	43	-2%
Cc1ccccc1-c1nc(CN2CCC(C(=O)NCCCN3CCCC3)CC2)c(C)o1	14µM*	?	?	-17	0%
CCOC(=O)NN=C1C[C@@H](O)[C@@H](O)[C@@H]2[C@H]3C(=O)N(Cc4ccc5c(c4)OCO5)C(=O)[C@@H]3CC[C@@H]12	/	/	-2%[14.2 µM]	/	/
COc1ccc2c(c1)[nH]c1c(C)nccc12	?	/	/	-95*	?
Fc1ccc(-c2nc3n(n2)Cc2ccccc2-3)cc1	?	13µM*	?	150	-59%
c1ccc(-c2oc3ncnc(NCCCn4ccnc4)c3c2-c2ccccc2)cc1	11µM*	-30%	?	/	?
COc1ccc(N2CCN(C(=O)c3cn(C4CCCC4)c(=O)c4c3c3ccccc3n4C)CC2)cc1	?	?	8.9µM*	37	16%
Cc1cc2c(c(-c3cnccn3)c1)OC(CNC(=O)c1cc(Cl)ccc1F)C2 (stereo not drawn)	/	/	/	/	-8%
c1ccc(-c2oc3ncnc(NCCN4CCOCC4)c3c2-c2ccccc2)cc1	?	-35%	?	?	/
CCC(C)NC(=O)C1=CCN(S(=O)(=O)c2ccc(C)cc2)CC1 (stereo not drawn)	16%	/	/	-32	-3%
COc1ccc(CCNC(=O)CCCn2c(=O)c3ccccc3n(CC(=O)Nc3c(C)cc(C)cc3C)c2=O)cc1OC	/	17%[46.1 µM]	-8%[46.1 µM]	-8	-14%
O=C(CSc1c2c(nc3ccccc13)CCC2)Nc1ccc(F)cc1	/	18%[46.1 µM]	1%[46.1 µM]	-13	-19%
COc1ccc(NC(=O)C(C)N2c3cccc4cccc(c34)S2(=O)=O)cc1OC (stereo not drawn)	6.3µM*	-3%	?	-80*	/
C[C@]12C[C@@](C)(C=C1C=Cc1ccc(F)cc1)C(=O)C[C@H]2c1ccc(F)cc1	/	?	5%[14.2 µM]	/	/
CCOc1ccc(C(=O)c2cn(CC(=O)Nc3cc(OC)cc(OC)c3)c3ccc(F)cc3c2=O)cc1	/	-14%[46.1 µM]	-18%[46.1 µM]	12	9%
COc1ccc(N2C(=O)/C(=C/c3ccc(N(C)C)o3)C(=O)NC2=S)cc1	1%	/	/	-39	-15%
COc1ccc(/C=C/c2ccc3cccc(O)c3n2)c(OC)c1OC	-57%	/	/	-94*	-29%
CCOC(=O)c1ccc(N=c2scc(C)n2CC)cc1	14%	?	5.6µM*	-37	-1%
CCOC(=O)c1cnc2ccc(C)cc2c1Nc1ccc(N2CCOCC2)cc1	?	?	?	-13	0%
O=C(N/N=C/c1ccco1)C1CC1c1ccccc1 (stereo not drawn)	?	18µM*	27%	-17	5%
CCn1c(C)nc2cc(C(=O)NNC(=O)c3ccc(C)cc3)ccc21	14%	/	/	-30	0%
COc1ccc(C2C(=O)N(C3CCCCC3)CC(=O)N2CCC2=CCCCC2)cc1 (stereo not drawn)	/	-2%[46.1 µM]	/	?	-20%
CC(C)c1ccc(NC(=O)CSc2ncnc3c2sc2ccccc23)cc1	/	6%[46.1 µM]	/	10	-17%
CCOc1ccc(NC(=O)CSc2nc3nc4c(cc3c(=O)n2CC)COC(C)(C)C4)cc1	3.2µM*	-16%[46.1 µM]	-6%[46.1 µM]	-27	-15%
O=C(CC1(O)C(=O)N(CCc2ccccc2)c2ccccc21)c1ccccn1 (stereo not drawn)	13%	-5%	-31%[46.1 µM]	-22	11%
